KB-3-1 tox = kills parental KB-3-1 adenocarcinoma cells | hit rate 1.4% among 400,000 | Potency, µM (top dose mostly 46.1 µM), most hits filed as cytotoxic | AID 1347075 | KB-3-1 viability, CellTiter-Glo ATP luminescence, 72 h; also: potency is read from the fitted curve at half-maximal effect; nearly all actives have a fitted effect of over 60% in size
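Here the drug-naive KB-3-1 line serves as comparator for MDR sub-line selectivity; cells received compound titrations, 72 h at 37 °C, then CellTiter-Glo readout.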
IL-1B inflam inh = inhibitors of inflammasome signaling (IL-1 beta secretion); THP-1 LPS/ATP IL-1B secretion, AlphaLISA, 16 h; hits give low values; activity change, % at 57.5 µM; hit rate 4.7% among 360,000; AID 743279; in the data active = activity change below about -50%; inconclusive = mostly about -30% to -49%
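THP-1 cells pretreated 1 hr with compounds (up to 57.5 uM final), then stimulated with LPS (250 ng/mL final) plus ATP (1.25 mM final); secreted IL-1B measured by AlphaLISA after 16 hr, decreased signal indicating inhibition.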
HT1080NT lethal = kills 2HG-producing HT-1080-NT fibrosarcoma cells. HT-1080-NT fibrosarcoma viability, CellTiter-Glo ATP luminescence, 48 h. Potency, µM (highest dose often 46.1 µM), without a hit: at the highest dose activity, negative = less viability, usual class: cytotoxic. hit rate 1.6% among 360,000. AID 686970;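 also: NT is the 2HG producing partner of a matched IDH1 knockdown line; potency is read from the fitted curve at half-maximal effect; 0% = DMSO-treated cells and -100% = media-only wells without cells; nearly all actives have a fitted effect of over 55% in size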
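Fibrosarcoma NT cells, 750 per well in 5% FBS RPMI, were exposed to compound for 48 hours. Viability: CellTiter-Glo luminescence.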
HT1080 IDH1KD tx = HT-1080 IDH1 knockdown cell toxicity (counter line) | Potency, µM (doses to about 46.1 µM), inactives show at the highest dose activity, negative = toxicity, most hits filed as cytotoxic | HT-1080 IDH1 knockdown viability, ATP luminescence, 48 h | hit rate 2% among 360,000 | AID 686971;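 also: potency is read from the fitted curve at half-maximal effect; 0% = DMSO wells and -100% = cell-free medium wells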
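IDH1KD HT-1080 cells, 750/well, RPMI + 5% FBS; compound pinned after 2 h settling; 48 h, 37 °C; CellTiter-Glo luminescence; % activity normalised to DMSO and no-cell wells; curves fitted, classed by r2 and efficacy.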
KB-V1 cytotox = kills drug-selected multidrug resistant KB-V1 cells; KB-V1 MDR cells viability, CellTiter-Glo, 72 h; Potency, µM (doses to about 46.1 µM), hits mostly cytotoxic; hit rate 3.4% among 400,000; AID 1347076; also: potency is read from the fitted curve at half-maximal effect; nearly all actives have a fitted effect of over 60% in size
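qHTS viability screen in drug-selected KB-V1 MDR cells: 72 h compound treatment at 37 degrees C, ATP luminescence end point.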
* marks the source's active call; other numbers are inactive results. An excerpt weighted towards active compounds, which were near 8.8% of everything screened. Unless noted, calls follow the shape of the dose curve; as a rule, active = well fitted curve in the direction sought with a large enough effect; inconclusive = small, poorly fitted or top-dose-only effect, or another doubt; inactive = no such curve, though single readings can be large; an effect the other way counts as inactive or inconclusive. Unless noted, % is scaled to controls: 0 for no effect and ±100 for the full control effect.

Screening O=C(NCc1cccnc1)c1ccc2sc([C@H]3C[C@H](O)[C@@H](CO)O3)nc2c1 returned KB-3-1 tox inactive, IL-1B inflam inh 8.2, HT1080NT lethal 1.5%, HT1080 IDH1KD tx 0.0% and KB-V1 cytotox inactive.
For COc1ccc(CCNC(=O)c2ccc(CN3CCC(Cc4ccccc4)CC3)cc2)cc1OC the results were KB-3-1 tox inactive, IL-1B inflam inh -12.9, HT1080NT lethal -18.6%, HT1080 IDH1KD tx -7.9% and KB-V1 cytotox 3.66µM*.
`O=C(Cn1ncc(Cl)c(Cl)c1=O)N1CCN(S(=O)(=O)c2ccc3ccccc3c2)CC1` gave KB-3-1 tox 16.4µM*, IL-1B inflam inh -102.7*, HT1080NT lethal 2.59µM*, HT1080 IDH1KD tx 3.66µM* and KB-V1 cytotox inactive.
CCCNc1ccc(C(=O)OCC)cc1[N+](=O)[O-] was read as KB-3-1 tox 16.4µM*, IL-1B inflam inh 5.1, HT1080NT lethal 5.3%, HT1080 IDH1KD tx 13.5% and KB-V1 cytotox 13µM*.
CN(CC(=O)Nc1nc2ccc(F)cc2s1)S(=O)(=O)c1ccc(Cl)cc1 was read as KB-3-1 tox inactive, IL-1B inflam inh -58.5*, HT1080NT lethal inconclusive, HT1080 IDH1KD tx inconclusive and KB-V1 cytotox inconclusive.
Screening COc1ccccc1NC(=O)COc1cc(Br)c(CNCCCN2CCOCC2)cc1OC returned KB-3-1 tox inactive, IL-1B inflam inh -53.5*, HT1080NT lethal inconclusive, HT1080 IDH1KD tx inconclusive and KB-V1 cytotox inactive.
For CC(=O)Nc1ccc(C(=O)N2CCCC(c3cc(C(=O)NCc4cccnc4)no3)C2)cc1 (configuration not stated) the results were KB-3-1 tox inactive, IL-1B inflam inh 1.5, HT1080NT lethal 6.8%, HT1080 IDH1KD tx 18.0% and KB-V1 cytotox inactive.
COc1ccc(-c2csc(NC(=O)C3CSC4(C)CCC(=O)N34)n2)c(OC)c1 (configuration not stated) was read as KB-3-1 tox inactive, IL-1B inflam inh -70.9*, HT1080NT lethal -6.5%, HT1080 IDH1KD tx -17.7% and KB-V1 cytotox inactive.
For CCOCCCNC(=S)N1CCCN(c2nc3cc(C)c(C)cc3cc2C#N)CC1 the results were KB-3-1 tox inactive, IL-1B inflam inh -5.0, HT1080NT lethal -15.2%, HT1080 IDH1KD tx -11.8% and KB-V1 cytotox inactive.
`Cc1cc(Cl)ccc1C(=O)C1CCCN(C(=O)c2ccc3ncccc3c2)C1` (configuration not stated) gave KB-3-1 tox inactive, IL-1B inflam inh -8.3, HT1080NT lethal -9.2%, HT1080 IDH1KD tx -24.2% and KB-V1 cytotox inconclusive.
Cc1cccc(NC(=S)N/N=C/c2cccc(O)c2)c1C was read as KB-3-1 tox 3.26µM*, IL-1B inflam inh 7.4, HT1080NT lethal inconclusive, HT1080 IDH1KD tx inconclusive and KB-V1 cytotox 6.51µM*.
Screening O=C(Nc1sc2c(c1C(=O)NCc1ccco1)CCCC2)c1ccc2c(c1)OCO2 returned KB-3-1 tox inactive, IL-1B inflam inh -6.1, HT1080NT lethal 10.0%, HT1080 IDH1KD tx -3.6% and KB-V1 cytotox 14.6µM*.
O=C(Nc1ccccc1)c1ccc(F)c(S(=O)(=O)N2CCOCC2)c1 was read as KB-3-1 tox inactive, IL-1B inflam inh 22.4, HT1080NT lethal 6.9%, HT1080 IDH1KD tx -8.2% and KB-V1 cytotox inactive.
`C#CC(=O)N(c1cc(OC)ccc1OC)C(C(=O)NC1CCCC1)c1cccs1` (configuration not stated) gave KB-3-1 tox 14.6µM*, IL-1B inflam inh -120.2*, HT1080NT lethal 0.0731µM*, HT1080 IDH1KD tx 0.731µM* and KB-V1 cytotox inconclusive.
Cc1cccc(C)c1OCc1cc(C(=O)N(C)CCc2ccccn2)no1 was read as IL-1B inflam inh -10.7, HT1080NT lethal 1.9% and HT1080 IDH1KD tx 2.3%.
COc1cnc(SCCC(F)=C(F)F)[nH]c1=O was read as KB-3-1 tox inactive, IL-1B inflam inh -5.6, HT1080NT lethal -13.6%, HT1080 IDH1KD tx 1.6% and KB-V1 cytotox inconclusive.
Cc1cn([C@H]2C[C@H](O)[C@@H](CCC(=O)NC(c3ccccc3)c3ccccc3)O2)c(=O)[nH]c1=O was read as KB-3-1 tox inactive, IL-1B inflam inh 0.0, HT1080NT lethal 10.1%, HT1080 IDH1KD tx 4.1% and KB-V1 cytotox inactive.
`CCc1ccc(CNCc2ccc(OCC(O)CN(C)Cc3ccccc3)cc2)nc1` (configuration not stated) gave KB-3-1 tox inconclusive, IL-1B inflam inh -59.7*, HT1080NT lethal inconclusive, HT1080 IDH1KD tx inconclusive and KB-V1 cytotox inconclusive.
`COc1ccc(C(=O)Nc2cc(-c3nc4ccccc4s3)ccc2OC)cc1` gave KB-3-1 tox inconclusive and KB-V1 cytotox inactive.
For CCC(=O)Nc1cccc(C(=O)/C=C/c2ccccc2)c1 the results were KB-3-1 tox inconclusive, IL-1B inflam inh -117.4*, HT1080NT lethal inconclusive, HT1080 IDH1KD tx inconclusive and KB-V1 cytotox inactive.
Screening COc1ccc2c(c1)[nH]c1c(N3CCN(Cc4ccc5c(c4)OCO5)CC3)ncnc12 returned KB-3-1 tox inconclusive, IL-1B inflam inh -104.8*, HT1080NT lethal -18.9%, HT1080 IDH1KD tx inconclusive and KB-V1 cytotox 2.59µM*.
Screening Cc1c(Cl)cccc1-n1ncc(C(=O)NC2CCCC2)c1C1CCN(C(=O)OC(C)(C)C)CC1 returned KB-3-1 tox inactive and KB-V1 cytotox inactive.
`Oc1[nH]c2c(Cl)cc(Cl)cc2c1N=NC(=S)NCC1CCCO1` (configuration not stated) gave KB-3-1 tox 5.8µM*, IL-1B inflam inh 53.3, HT1080NT lethal -7.7%, HT1080 IDH1KD tx -14.9% and KB-V1 cytotox inconclusive.
Screening Cn1cc(CC(=O)NCCN2CCOCC2)c2ccccc21 returned KB-3-1 tox inactive, IL-1B inflam inh 96.5, HT1080NT lethal inconclusive, HT1080 IDH1KD tx inconclusive and KB-V1 cytotox inactive.
For Cc1ccc2nc(C)cc(Nc3ccc4c(c3)OCCO4)c2c1 the results were KB-3-1 tox inconclusive, IL-1B inflam inh inconclusive, HT1080NT lethal inconclusive, HT1080 IDH1KD tx inconclusive and KB-V1 cytotox inactive.
For O=C(NCc1c(Cl)cccc1Oc1ccccc1)c1ccccc1 the results were KB-3-1 tox inactive, HT1080NT lethal -18.0%, HT1080 IDH1KD tx -22.3% and KB-V1 cytotox 11.6µM*.
`Cc1ccc2sc(-c3ccc(NC(=O)/C=C\C(=O)O)cc3)nc2c1` gave KB-3-1 tox inactive, IL-1B inflam inh inconclusive, HT1080NT lethal 2.3%, HT1080 IDH1KD tx -0.8% and KB-V1 cytotox inactive.
For CC(=O)c1cc2c(cc1NS(=O)(=O)c1ccccc1)OCO2 the results were KB-3-1 tox inactive, IL-1B inflam inh -1.9, HT1080NT lethal inconclusive, HT1080 IDH1KD tx 2.2% and KB-V1 cytotox inactive.
OCCNCC12CC3CC(CC(C3)C1)C2 was read as KB-3-1 tox inactive, IL-1B inflam inh 9.8, HT1080NT lethal 6.3%, HT1080 IDH1KD tx 25.2% and KB-V1 cytotox inactive.
COc1ccc(C(=O)OCC2CC(c3ccccc3)=NO2)cc1OC (configuration not stated) was read as KB-3-1 tox inactive, IL-1B inflam inh -13.2, HT1080NT lethal 10.6%, HT1080 IDH1KD tx 11.1% and KB-V1 cytotox inactive.

Assay outcomes from PubChem.
